The record followed here is PubChem BioAssay (NCATS).

Experiment [1] can be described thus: qHTS for compounds that reverse cellular toxicity of Amyloid beta (A-beta) peptide in yeast: LOPAC Validation Assay (AID 720559).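 Note: plate controls were DMSO for no effect and equimolar ferric chloride plus clioquinol rescue for full effect.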 The procedure, abridged: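 Here, A-beta-toxic yeast grow with test compounds at 30 C for 48 hr before optical density at 600 nm is recorded; data are normalized against DMSO and the FeCl3-clioquinol control.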
The nature of experiment [2]: qHTS for Activators of Parkin Expression: LOPAC Validation Assay (NLuc Reporter) (AID 720572;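 note: 0% = DMSO and 100% = positive control compound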). The procedure, abridged: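 Parkin promoter-driven FLuc/NLuc neuronal reporter cells; 24 h plating, 7-pt dose response, 24 h at 37 C/5% CO2; FLuc then NanoLuc reagent, 10 min each, luminescence; DMSO/positive control normalized.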
The nature of experiment [3]: qHTS for Activators of Parkin Expression: LOPAC Validation Assay (FLuc Reporter) (AID 720573;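 note: 0% = DMSO and 100% = positive control compounds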). The procedure, abridged:
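Readout is FLuc luminescence from neuronal reporter cells (Parkin promoter, FLuc plus NLuc) after 24 h compound exposure in dose response. Values normalized to neutral DMSO and positive-control compounds.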
In general terms: qHTS replaces the single test concentration by a dilution series.

Experiment [4] concerns the target T1, Hexokinase-4 (Homo sapiens) + Glucokinase regulatory protein (Homo sapiens) (UniProt P35557+Q14397). Description: qHTS assay for inhibitors of recombinant human GCK-GKRP interaction: Diaphorase-coupled assay (AID 743205). The procedure, abridged:
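Signal derives from resorufin generated by diaphorase, linked to GCK turnover of glucose (5 mM) and ATP (0.4 mM). Enzyme complex was added after a 20-minute compound preincubation and monitored for 30 minutes.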

Experiment [5] addresses T1, Hexokinase-4 (Homo sapiens) + Glucokinase regulatory protein (Homo sapiens). As to the kind of experiment: qHTS assay for inhibitors of recombinant human GCK-GKRP interaction: ADP-Glo assay (AID 743206).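 Note: plate controls were DMSO plus enzyme for no effect and no enzyme for full effect.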 The procedure, abridged:
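GST-GCK and FLAG-GKRP (15 nM each in the dispensed mix, with 2 uM S6P) react with 0.4 mM ATP and 5 mM glucose (final) in Hepes pH 7.6 for 60 min at room temperature. ADP is measured by ADP-Glo luminescence.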

Experiment [6] has the same target. As to the kind of experiment: qHTS assay for inhibitors of recombinant human GCK-GKRP interaction: HTRF assay (AID 743207).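 Note: 0% = DMSO with GCK present and -100% = DMSO wells lacking GCK.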 The procedure, abridged: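 Titration screening format: recombinant GST-GCK and FLAG-GKRP at 5 nM, S6P at 2 uM, labelled anti-tag antibodies, 60 min at RT, dual-wavelength HTRF readout.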
The nature of experiment [7]: qHTS Assay for Identifying Gametocytocidal Compounds (AID 743244).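 For max response: % is set by controls: 0 for no effect and ±100 for the full control effect; actives lower the fluorescent signal which means gametocytes are killed.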 Note: potency is the fitted concentration of half-maximal effect. The settings on record: P. falciparum 3D7 stage III-V gametocytes, alamarBlue, 72 h; max response: active compounds read low. The procedure, abridged: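 A resazurin-based viability read-out was applied to mature P. falciparum gametocytes: 72 h compound treatment, then 24 h dye incubation, with falling fluorescence signalling gametocytocidal effect.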

The target in experiment [8] is Tumor necrosis factor (Homo sapiens) (UniProt P01375). Description: qHTS assay to identify small molecules that stimulate Tumor Necrosis Factor-alpha (TNF-alpha) secretion (AID 651757; active = well fitted curve in the direction sought with a large enough effect in the signal ratio; the % refers to the signal ratio; note: 0% is about no effect). The procedure, abridged:
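Secreted TNF-alpha from compound-treated THP-1 cells (17 hrs, 37 C) was quantified with a homogeneous time-resolved fluorescence antibody assay.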

The nature of experiment [9]: qHTS assay for environmental chemicals that activate the Aryl hydrocarbon Receptor (AhR) signaling pathway (AID 651777). Note: % of control where 0% means no effect; nearly all actives have a fitted effect of over 15% in size. The following applies: 1A2-DRE human hepatoma cells, luciferase, 24 h; activation: active compounds read high. The procedure, abridged: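 Human hepatoma 1A2-DRE cells, stably carrying a dioxin response element and CYP1A2 promoter driving luciferase, were exposed to compounds for 24 hr at 37 C and 5% CO2. Luciferase signal was then read after 30 min One-Glo at room temperature.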

Experiment [10] addresses Peroxisome proliferator-activated receptor alpha (Homo sapiens) (UniProt Q07869). Description: qHTS assay for small molecule agonists of the peroxisome proliferator-activated receptor alpha (PPARalpha) signaling pathway (AID 651778). Note: % of control where 0% means no effect. The settings on record: PathHunter PPARalpha complementation, chemiluminescence, 6 h; max response: active compounds read high. The procedure, abridged:
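Chemiluminescence from complemented enzyme reported PPARalpha activation in cells after 6 hr of compound treatment at 37 C. The detection reagent was incubated for 60 min at room temperature, and compounds were scored as agonists.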

The nature of experiment [11]: qHTS assay for small molecule antagonists of the retinoid-related orphan receptor gamma (ROR-gamma) signaling pathway - cell viability counter screen (AID 720652; active = well fitted curve in the direction sought with a large enough effect in the repeat runs; an effect the other way counts as inactive or inconclusive;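 note: series mostly up to about 92 µM; compound exposure lasted 16 hr before ATP read; % is set by controls: 0 for no effect and ±100 for the full control effect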). The procedure, abridged: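 Cytotoxicity is quantified via intracellular ATP (CellTiter-Glo luminescence) in doxycycline-induced CHO ROR response element-luciferase reporter cells treated with compound for 16 hr at 37 C, 5% CO2.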

Experiment [12] in a line: qHTS assay to identify small molecules that stimulate interleukin-8 (IL-8) secretion (AID 651758; active = well fitted activation curve with a large enough effect in the signal ratio; the % refers to the signal ratio; note: potency is the fitted concentration of half-maximal effect; for activation: 0% is about no effect). The procedure, abridged: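 Secreted IL-8 measured by TR-FRET sandwich (cryptate and XL665 antibodies) from THP-1 cells exposed to compound overnight (16 hrs, 37 C).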
Experiment [13] concerns the target Nuclear receptor ROR-gamma (Homo sapiens) (UniProt P51449). As to the kind of experiment: qHTS assay for small molecule antagonists of the retinoid-related orphan receptor gamma (ROR-gamma) signaling pathway (AID 651802). Note: nearly all actives have a fitted effect of over 60% in size. Note: potency is the fitted concentration of half-maximal effect. The procedure, abridged:
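Antagonism is scored as a fall in luminescence from a RORE-luciferase reporter in CHO cells expressing ROR under a TET-inducible promoter, measured 16hr after doxycycline induction in the presence of compound.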

Experiment [14] is described as follows: qHTS assay for small molecule agonists of the antioxidant response element (ARE) signaling pathway measured by Nrf2-dependant transcriptional activity - cell viability counter screen (AID 720653; active = well fitted curve in the direction sought with a large enough effect in the repeat runs; an effect the other way counts as inactive or inconclusive; note: % is set by controls: 0 for no effect and ±100 for the full control effect). The following applies: ARE-bla HepG2 viability, CellTiter-Glo ATP luminescence, 16 h; active compounds read low. The procedure, abridged: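 Cytotoxicity counter screen: intracellular ATP quantified by CellTiter-Glo luminescence in the same ARE-bla HepG2 plates, after 16 h compound exposure and a 2 h beta-lactamase substrate step.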

A short description of experiment [15]: qHTS assay for cell viability of HEK293 cells (AID 743288). Note: % is set by controls: 0 for no effect and ±100 for the full control effect; nearly all actives have a fitted effect of over 50% in size. The settings on record: ATP luminescence (CellTiter-Glo), 18 h, active compounds read low. The procedure, abridged:
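Luminescent ATP quantitation served as the viability read-out. Cells (parental HEK293, 2,000/well) received compounds after at least 5 h at 37 C and were exposed for 18 h before a 30 min room-temperature reagent step.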

Experiment [16] is described as follows: qHTS assay for small molecule agonists of the antioxidant response element (ARE) signaling pathway measured by Nrf2-dependant transcriptional activity (AID 720636; active = well fitted curve in the direction sought with a large enough effect in the repeat runs; an effect the other way counts as inactive or inconclusive; note: % of control where 0% means no effect). The procedure, abridged:
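ARE-luc HepG2 cells carrying an Nrf2-responsive luciferase reporter were plated in medium with 1% dialyzed FBS, left 6 hr at 37 C to attach, then exposed to compound for 16 hr. Luciferase luminescence was read after ONE-Glo addition.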

Experiment [17] can be described thus: qHTS assay for cell viability of the p53RE-bla HCT-116 cell line (AID 743292). Note: % is set by controls: 0 for no effect and ±100 for the full control effect; nearly all actives have a fitted effect of over 55% in size. The procedure, abridged: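 CellSensor p53RE-bla HCT-116 cells, 4,000/well, preincubated 5 h at 37 C, then exposed to compounds in DMSO for 16 h at 37 C. Viability read as CellTiter-Glo luminescence (intracellular ATP) after 30 min at room temperature.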

Molecules are shown by their SMILES. Values joined by “and” are separate entries in the source; they are usually repeats but may differ in a detail not shown here. Equal values may be shown once. Inconclusive results are not listed. Active and inactive are the calls of the source. Unless noted, calls come from the whole dose curve; as a rule, active = well fitted curve in the direction sought with a large enough effect; inconclusive = small, poorly fitted or top-dose-only effect, or another doubt; inactive = no such curve, though single readings can be large; an effect the other way counts as inactive or inconclusive.

Tumor necrosis factor (Homo sapiens), sequence (P01375 whole entry, looked up): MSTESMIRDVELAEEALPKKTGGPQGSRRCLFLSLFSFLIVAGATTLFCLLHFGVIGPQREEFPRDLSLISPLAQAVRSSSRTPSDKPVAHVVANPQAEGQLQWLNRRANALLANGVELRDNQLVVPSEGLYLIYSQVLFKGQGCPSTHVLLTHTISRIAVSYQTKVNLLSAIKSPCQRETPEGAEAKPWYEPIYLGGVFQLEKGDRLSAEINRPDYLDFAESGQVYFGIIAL
Nuclear receptor ROR-gamma (Homo sapiens), sequence (P51449 whole entry, looked up): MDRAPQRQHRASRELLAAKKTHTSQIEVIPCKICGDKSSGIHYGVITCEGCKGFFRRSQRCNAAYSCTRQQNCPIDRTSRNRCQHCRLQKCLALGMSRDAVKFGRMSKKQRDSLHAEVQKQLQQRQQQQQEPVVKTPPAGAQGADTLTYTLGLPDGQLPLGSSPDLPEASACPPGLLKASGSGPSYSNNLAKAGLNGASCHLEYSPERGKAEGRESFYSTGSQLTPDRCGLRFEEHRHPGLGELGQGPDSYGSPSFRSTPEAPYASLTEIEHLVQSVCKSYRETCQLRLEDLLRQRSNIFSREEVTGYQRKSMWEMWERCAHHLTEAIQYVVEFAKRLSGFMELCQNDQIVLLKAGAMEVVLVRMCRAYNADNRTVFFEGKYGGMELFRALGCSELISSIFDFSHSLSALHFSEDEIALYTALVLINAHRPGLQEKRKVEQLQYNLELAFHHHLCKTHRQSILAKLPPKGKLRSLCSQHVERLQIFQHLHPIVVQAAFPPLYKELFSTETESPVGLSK
T1 sequence (P35557 whole entry, looked up): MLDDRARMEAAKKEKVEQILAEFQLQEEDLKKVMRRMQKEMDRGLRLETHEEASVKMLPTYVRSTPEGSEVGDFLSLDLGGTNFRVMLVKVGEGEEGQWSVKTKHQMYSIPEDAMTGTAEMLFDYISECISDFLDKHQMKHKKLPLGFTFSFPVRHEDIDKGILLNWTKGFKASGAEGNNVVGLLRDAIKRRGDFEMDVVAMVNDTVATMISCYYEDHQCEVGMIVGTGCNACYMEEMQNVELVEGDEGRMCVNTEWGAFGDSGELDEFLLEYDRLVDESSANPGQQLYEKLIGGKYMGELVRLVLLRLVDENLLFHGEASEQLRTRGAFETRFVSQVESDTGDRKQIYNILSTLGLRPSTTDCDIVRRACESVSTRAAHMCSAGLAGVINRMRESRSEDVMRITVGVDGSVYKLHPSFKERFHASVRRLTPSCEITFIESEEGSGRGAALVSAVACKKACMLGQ
T1 sequence (Q14397 whole entry, looked up): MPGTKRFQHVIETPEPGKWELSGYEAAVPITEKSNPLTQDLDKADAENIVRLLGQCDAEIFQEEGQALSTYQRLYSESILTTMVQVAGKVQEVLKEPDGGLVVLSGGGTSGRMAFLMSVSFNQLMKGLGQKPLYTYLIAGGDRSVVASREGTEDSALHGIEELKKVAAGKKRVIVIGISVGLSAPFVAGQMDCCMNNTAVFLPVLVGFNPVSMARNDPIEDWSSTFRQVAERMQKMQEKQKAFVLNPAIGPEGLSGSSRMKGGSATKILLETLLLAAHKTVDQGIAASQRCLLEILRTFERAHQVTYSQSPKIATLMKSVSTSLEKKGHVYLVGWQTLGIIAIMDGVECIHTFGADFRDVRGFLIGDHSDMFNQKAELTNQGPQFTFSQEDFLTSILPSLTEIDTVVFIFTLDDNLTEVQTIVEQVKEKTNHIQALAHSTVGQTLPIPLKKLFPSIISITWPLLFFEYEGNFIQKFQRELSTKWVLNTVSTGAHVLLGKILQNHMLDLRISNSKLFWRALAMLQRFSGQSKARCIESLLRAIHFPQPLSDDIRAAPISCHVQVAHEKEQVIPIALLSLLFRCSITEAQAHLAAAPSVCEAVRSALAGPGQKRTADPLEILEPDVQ
Peroxisome proliferator-activated receptor alpha (Homo sapiens), sequence (Q07869 whole entry, looked up): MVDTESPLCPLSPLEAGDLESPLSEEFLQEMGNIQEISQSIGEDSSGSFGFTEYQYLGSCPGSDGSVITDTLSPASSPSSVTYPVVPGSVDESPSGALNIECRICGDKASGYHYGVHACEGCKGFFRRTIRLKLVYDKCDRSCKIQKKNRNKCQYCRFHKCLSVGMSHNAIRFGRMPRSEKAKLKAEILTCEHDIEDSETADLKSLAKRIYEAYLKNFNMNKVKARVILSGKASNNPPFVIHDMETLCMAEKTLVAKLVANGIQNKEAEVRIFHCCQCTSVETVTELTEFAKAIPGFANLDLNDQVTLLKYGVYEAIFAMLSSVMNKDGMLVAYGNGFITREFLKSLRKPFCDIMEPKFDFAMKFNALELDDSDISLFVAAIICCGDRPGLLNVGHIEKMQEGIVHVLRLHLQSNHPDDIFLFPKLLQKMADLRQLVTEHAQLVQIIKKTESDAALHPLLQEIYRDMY

In the case of `N[C@@H](Cc1cnc[nH]1)C(=O)O`, the call in [1], in experiment [2], in [3], in experiment [4], in experiment [5] and in experiment [6] was inactive. In [7], the max response was 4.12% (inactive) and 12.1% (inactive).
Turning to `CC(C)(C)CC(C)(C)c1ccc(OCCOCC[N+](C)(C)Cc2ccccc2)cc1`, the result in [8] was inactive. The activation in experiment [9] is 2.85% (inactive) and 2.84% (inactive). Also, the max response in experiment [10] was -0.283% (inactive) and 4.47% (inactive). The Potency entry in [11] is “inactive”. In addition, the Potency in experiment [7] is 8.91 µM (active).
Take `Oc1ccc(O)cc1`: the figures for the Potency in experiment [12] and in experiment [13] were 66.8 µM (active) and 10.6 µM (active), respectively. Further, the max response in experiment [10] is -2.94% (inactive); in experiment [14] it was -23.3% (inactive); in experiment [15] it was -28.2% (inactive). Moreover, the compound was classed as inactive in experiment [1], in experiment [2], in experiment [3], in [4], in experiment [5] and in experiment [6].
For `CC(C)C[C@H]1C(=O)N2CCC[C@H]2[C@]2(O)O[C@](NC(=O)[C@@H]3C=C4c5cccc6[nH]c(Br)c(c56)C[C@H]4N(C)C3)(C(C)C)C(=O)N12`, the outcome in [1], in experiment [2], in experiment [3], in [4], in experiment [5] and in experiment [6] was inactive.
Regarding `CC(=O)O[C@]1(C(C)=O)CC[C@H]2[C@@H]3C[C@H](C)C4=CC(=O)CC[C@]4(C)[C@H]3CC[C@@]21C`, the compound was called inactive in experiment [8] and in [17]. Moreover, the activation in [9] was 0.858% (inactive) and 1.58% (inactive). The max response in experiment [10] is 0.549% (inactive) and -0.24% (inactive); in [14] it was -14.4% (inactive) and -14.9% (inactive). Moreover, the Potency in [13] is 16.8 µM (active). Also, the Potency result in [16] and in [11] was “inactive” in each case.
Take `O=c1ccc2ccccc2o1`: the compound was classed as inactive in [8] and in [17]. Besides, the Potency result in experiment [12], in experiment [13], in experiment [16] and in experiment [11] was “inactive” throughout. Further, the activation in [9] is -0.0038% (inactive) and -0.214% (inactive) and 9.96% (inactive). The max response in experiment [10] was -5.67% (inactive) and -0.649% (inactive) and -3.56% (inactive); in experiment [14] it was 0.83% (inactive) and -14.1% (inactive) and -0.794% (inactive); in experiment [7] it was 15.4% (inactive); in experiment [15], 8.9% (inactive) and -9.16% (inactive) and -5.08% (inactive).
